Measurements published in ChEMBL document CHEMBL4513137, “CO-ADD screening of University of Manchester (UK) compounds”.
Potency and affinity values are given separately.

The molecules below were run on Cryptococcus neoformans. Conditions: Concentration 32 ug.mL-1; ASSAY_TEST Inhibition of Fungal Growth; detection method Resazurin; Absorption (OD600-OD570); plate type 384well; NBS; CORNING #3640.

Row | Compound | Inhibition
1 | COc1cccc(N(C)c2cccc(OC)c2-c2ccc([N+](=O)[O-])cc2C)c1 | -0.6%
2 | O=[N+]([O-])c1ccc2c3ccccc3n(-c3ccccc3)c2c1 | 2.74%
3 | O=[N+]([O-])c1ccc(-c2ccccc2Nc2ccccc2Br)cc1 | 1.33%
4 | CN(c1ccccc1)c1ccccc1-c1ccc([N+](=O)[O-])cc1 | 1.49%
5 | O=[N+]([O-])c1ccc(-c2c(Nc3ccccc3)ccc3ccccc23)cc1 | 0.54%
6 | Cc1cc([N+](=O)[O-])ccc1-c1ccccc1N(C)c1ccccc1 | -0.44%
7 | O=[N+]([O-])c1ccc(-c2ccccc2Nc2ccccc2)c(Cl)c1 | 1.38%
8 | O=[N+]([O-])c1ccc(-c2ccccc2N(Cc2ccccc2)c2ccccc2)cc1 | 2.22%
9 | Cc1cccc(C)c1Nc1ccccc1-c1ccccc1[N+](=O)[O-] | 4.1%
10 | O=[N+]([O-])c1ccc(-c2ccccc2Nc2ccccc2)cc1F | 3.42%
11 | Cc1cc(C)c(Nc2ccccc2-c2ccc([N+](=O)[O-])cc2)c(C)c1 | 1.01%
12 | COc1cccc(Nc2ccccc2)c1-c1c(Cl)cc(Br)cc1Cl | 9.7%
13 | c1ccc(Nc2ccccc2-c2ncccn2)cc1 | 7.92%
14 | Clc1cc(Br)cc(Cl)c1-c1ccccc1Nc1ccccc1 | 2.48%
15 | Cc1ccccc1Nc1ccccc1-c1ccc([N+](=O)[O-])cc1 | -1.9%
16 | O=[N+]([O-])c1ccc(-c2c(Nc3ccccc3)cccc2-c2ccccc2)cc1 | 2.38%
17 | COc1cc([N+](=O)[O-])ccc1-c1c(Nc2ccccc2)cccc1OC | -2.27%
18 | CC(=O)c1ccc(-c2ccccc2Nc2ccccc2)cc1 | 0.86%
19 | COc1cc([N+](=O)[O-])ccc1-c1ccccc1Nc1ccccc1 | -0.44%
20 | COc1cccc(Nc2ccccc2)c1-c1ccc([N+](=O)[O-])cc1 | 1.49%
21 | O=[N+]([O-])c1ccc(-c2ccccc2Nc2ccccc2)cc1 | 1.06%
22 | O=[N+]([O-])c1ccc(-c2ccccc2Nc2ccccc2)cc1C(F)(F)F | 2.9%
23 | O=[N+]([O-])c1ccc(-c2cccc3c2[nH]c2ccccc23)cc1 | -0.08%
24 | N#Cc1ccc(-c2ccccc2Nc2ccccc2)cc1 | 2.95%
25 | COc1ccc(Nc2ccccc2-c2ccc([N+](=O)[O-])cc2)cc1 | 2.27%
26 | O=[N+]([O-])c1cc(Cl)c(-c2ccccc2Nc2ccccc2)c(Cl)c1 | -0.86%
27 | CC[C@@H](Nc1ccccc1-c1c(Cl)cc(Br)cc1Cl)c1ccccc1 | 0.76%
